Assay outcomes (PubChem)
IP6K1 inh: IP6K1 kinase inhibition | Q92551 | IP6K1 kinase, ADP-Glo luminescence, 2 h; stronger effect = lower value | activity change, % (series mostly up to about 58 µM) | 140,000 tested, 0.81% active | AID 1645851; in the data active = activity change below about -25%; note: % is set by controls: 0 for no effect and ±100 for the full control effect
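ADP-Glo luminescence measures ADP made by human IP6K1 during a 2 h RT reaction with ATP/IP6 (mix at 1.3 mM/130 uM); top library doses 57.5 and 19.1 uM final.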
KDM5B inhibitor: inhibitors of human KDM5B histone demethylase; Q9UGL1; KDM5B demethylase, FDH-coupled NADH fluorescence (FDH is formaldehyde dehydrogenase); Potency, µM (titrated, usually from 57.7 µM), usual class: inhibitors; 220,000 tested, 2.6% active; note: potency is the fitted concentration of half-maximal effect; 0% is about no effect; nearly all actives have a fitted effect of over 70% in size
Target sequence (Q9UGL1 whole entry, looked up): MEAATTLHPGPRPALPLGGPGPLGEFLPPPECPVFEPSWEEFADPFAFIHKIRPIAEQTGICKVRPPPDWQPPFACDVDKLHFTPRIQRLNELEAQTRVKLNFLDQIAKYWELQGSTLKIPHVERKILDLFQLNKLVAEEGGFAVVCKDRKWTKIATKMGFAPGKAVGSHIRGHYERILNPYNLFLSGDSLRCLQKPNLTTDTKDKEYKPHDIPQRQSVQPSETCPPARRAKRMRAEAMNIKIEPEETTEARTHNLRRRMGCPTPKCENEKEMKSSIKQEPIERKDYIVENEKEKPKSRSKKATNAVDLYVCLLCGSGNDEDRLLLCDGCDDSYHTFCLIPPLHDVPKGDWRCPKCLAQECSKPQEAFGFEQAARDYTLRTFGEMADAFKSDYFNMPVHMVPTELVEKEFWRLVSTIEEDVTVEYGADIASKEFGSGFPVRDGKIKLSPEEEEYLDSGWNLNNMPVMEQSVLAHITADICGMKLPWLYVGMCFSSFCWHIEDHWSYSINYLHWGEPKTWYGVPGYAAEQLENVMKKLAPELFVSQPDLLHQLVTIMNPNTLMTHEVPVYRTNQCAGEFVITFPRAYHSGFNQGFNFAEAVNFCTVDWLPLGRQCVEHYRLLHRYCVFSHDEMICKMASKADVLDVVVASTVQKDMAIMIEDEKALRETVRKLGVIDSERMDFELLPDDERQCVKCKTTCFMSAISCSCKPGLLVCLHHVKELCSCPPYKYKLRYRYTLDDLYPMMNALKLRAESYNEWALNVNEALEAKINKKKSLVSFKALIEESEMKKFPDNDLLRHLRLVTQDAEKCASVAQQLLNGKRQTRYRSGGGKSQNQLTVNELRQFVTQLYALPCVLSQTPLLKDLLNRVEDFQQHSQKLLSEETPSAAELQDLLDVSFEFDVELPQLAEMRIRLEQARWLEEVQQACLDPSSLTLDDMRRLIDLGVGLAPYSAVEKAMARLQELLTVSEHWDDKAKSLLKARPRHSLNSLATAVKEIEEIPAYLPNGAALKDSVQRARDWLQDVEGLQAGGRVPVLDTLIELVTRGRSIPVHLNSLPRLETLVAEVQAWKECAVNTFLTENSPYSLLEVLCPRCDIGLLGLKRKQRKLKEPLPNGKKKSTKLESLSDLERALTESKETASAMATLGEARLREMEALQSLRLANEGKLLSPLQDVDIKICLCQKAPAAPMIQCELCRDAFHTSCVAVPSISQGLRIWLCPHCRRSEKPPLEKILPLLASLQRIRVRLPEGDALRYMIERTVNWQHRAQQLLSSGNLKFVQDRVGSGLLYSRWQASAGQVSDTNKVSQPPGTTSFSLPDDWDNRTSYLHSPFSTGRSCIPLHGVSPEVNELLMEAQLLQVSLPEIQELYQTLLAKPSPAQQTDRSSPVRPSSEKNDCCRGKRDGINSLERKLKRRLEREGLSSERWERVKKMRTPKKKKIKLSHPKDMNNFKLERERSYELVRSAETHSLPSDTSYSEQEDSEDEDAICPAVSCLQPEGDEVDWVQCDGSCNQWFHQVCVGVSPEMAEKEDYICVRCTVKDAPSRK
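Here, H3K4me3 peptide (12.5 µM in substrate mix) is demethylated by KDM5BΔAP, 200 nM final, after 10 min compound exposure. Formaldehyde product is coupled through FDH (0.25 U/mL in mix) to NADH fluorescence; 30-min ΔRFU feeds dose-response curves.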
IP6K1 inh cnf: human IP6K1 inhibition, confirmatory; recombinant IP6K1 kinase, ADP-Glo luminescence, 2 h; Potency, µM (series often up to 49 µM), without a hit: top-dose activity change, negative = inhibition, hits mostly inhibitors; AID 1645852; 1,200 tested, 13% active; shares compounds with IP6K1 inh; note: potency is the fitted concentration of half-maximal effect; % is set by controls: 0 for no effect and ±100 for the full control effect; nearly all actives have a fitted effect of over 65% in size
An asterisk follows results filed as active; i = inactive; ? = inconclusive; / = not tested or not shown. In the library only some 2.8% were active in any assay of this set; here they are far more common. Unless noted, calls come from the whole dose curve; as a rule, active = well fitted inhibition curve with a large enough effect; inconclusive = small, poorly fitted or top-dose-only effect; inactive = no such curve, though single readings can be large or run the other way.

SMILES	IP6K1 inh	KDM5B inhibitor	others
CCN(CC)C(=O)c1ccc(Nc2nc(OCC3CCCCC3)c3[nH]cnc3n2)cc1	-40.5*	/	IP6K1 inh cnf=10.3µM*
CCOc1cc(Br)c(C2C(C(=O)OC)=C(C)NC3=C2C(=O)c2ccccc23)cc1OCC (stereo not drawn)	-32.4*	?	IP6K1 inh cnf=-12.5%
CCN1C[C@H]2COc3ccccc3[C@H]2N(C(=O)c2ccccc2OC)CCC1=O	3.7	/
CCCCOc1ccc(S(=O)(=O)n2nc(C)c(S(=O)(=O)N3CCC(C)CC3)c2C)cc1	-26.0*	?	IP6K1 inh cnf=-6.2%
CC(C)C(=O)c1cc2c(cc1NC(=O)c1ccccc1F)OCCO2	-27.6*	?	IP6K1 inh cnf=-16.5%
COc1cc(CNC(=O)c2cc(-c3cccc(N(C)C)c3)cc3ncn(C)c23)ccn1	-0.3	i
COc1ccc(CNC(=O)CSc2ncc3c(n2)-c2cc(Cl)ccc2N(Cc2ccccc2)S3(=O)=O)cc1	-26.7*	i	IP6K1 inh cnf=8.8%
O=C1CC2CCN(Cc3ccccc3)CC2CCN1 (stereo not drawn)	-22.1	i
O=C(NCc1cccs1)C1CCN(c2nccc(Nc3ccccc3Cl)n2)CC1	3.9	/
O=C(NCC1CC1)c1ccc2nc(-c3ccccn3)oc2c1	-7.4	/
COC1=C(C(=O)N(C)Cc2ccccc2)N(c2c(C)cccc2C)S(=O)(=O)c2ccccc21	22.7	/
O=C(NCc1nnc2ccc(-c3ccccc3)nn12)c1ccoc1	-7.2	31.6µM*
CCC1(CO)CCCN(Cc2ccc3c4c(cccc24)C(=O)OC3)C1 (stereo not drawn)	7.4	11.2µM*
O=c1oc2ccccc2c(NCc2ccccc2)c1NS(=O)(=O)c1ccc(F)cc1F	/	i
c1ccc(-c2noc(-c3cncnc3NCC3CCCO3)n2)cc1 (stereo not drawn)	5.4	?
Cc1ccc(CNc2nc(-c3ccccc3C(F)(F)F)nc3ccccc23)s1	/	/	IP6K1 inh cnf=-6.7%
Cc1[nH]c(C=C2C(=O)Nc3ccc(S(=O)(=O)Cc4c(Cl)cccc4Cl)cc32)c(C)c1C(=O)N1CCC[C@H]1CN1CCCC1	/	/	IP6K1 inh cnf=-11.5%
CCCCCCC/C=N/NC(=O)CCCCCCCCCCC	/	i
Cc1cc(-c2cc3c(ccn3C(C)C)c(C(=O)NCc3c(C)cc(C)[nH]c3=O)n2)ccn1	13.6	i
COc1ccc(-c2ccc(C(=O)N3CCN(C(=O)C4CC4)CC3)cc2)nn1	0.0	/
CCCn1cc2c3c(cccc31)CN(C(=O)Cc1ccc(OC)cc1)CC2	9.7	?
O=C(CSc1nc2ccccc2c(=O)n1CCn1cc(Cl)cn1)Nc1ccc(F)c(Cl)c1	/	i
COc1ccc(NC(=O)c2ccc3c(c2)C2(CCN(C)C2)CN3Cc2ccccc2)cc1 (stereo not drawn)	7.7	?
CO[C@@H]1COCC[C@H]1NC(=O)COc1cccc(-n2cnnn2)c1	-6.4	i
COCC(=O)Nc1ccc(-c2c(CC(C)C)nn(-c3ccccc3)c2OC(C)=O)cc1	-1.5	i
SMILES	IP6K1 inh	KDM5B inhibitor	others
CCc1nc2ccccc2n1CCCCOc1ccccc1C	-29.5*	?	IP6K1 inh cnf=-21.6%
O=C(Cn1ccn2nc(-c3ccccc3)c(CO)c2c1=O)Nc1ccc(Cl)cc1F	-1.6	?
COc1ccc(-c2ccc3c(c2)C(=O)N2CCN(C(=O)c4ccccc4)C[C@@H]2C(=O)N3)cc1	-2.5	?
Cc1ccc(N2CC(NC(=O)c3ccco3)CC2=O)cc1C (stereo not drawn)	-25.1*	i	IP6K1 inh cnf=-9.8%
O=C(Cc1cccc(F)c1)NCc1nnc2ccc(-c3ccc(F)cc3)nn12	19.5	?
Cn1ncc2c(C(=O)NCCc3ccc(Cl)cc3)cc(-c3ccccc3C(F)(F)F)nc21	-2.0	/
O=C(O)c1cc(-c2ccc(Cl)c(Cl)c2)n(-c2ccccc2)n1	/	i
COCCOc1ccc(C(=O)N[C@@H]2CN(C(=O)Nc3ccc(OC(F)(F)F)cc3)CCC[C@H]2O)cc1	-14.1	i
Cc1cc(C)c2oc(C(=O)Nc3ccc(S(=O)(=O)N4CCCCC4)cc3)cc(=O)c2c1	-25.7*	i	IP6K1 inh cnf=0.8%
Cc1ccc(S(=O)(=O)n2nc(C)c(S(=O)(=O)N3CCCCCC3)c2C)cc1C	-26.9*	?	IP6K1 inh cnf=3.8%
COc1cc2c(cc1OC)C(c1ccccc1)N(CC(=O)Nc1ccc(C(N)=O)cc1)CC2 (stereo not drawn)	/	i
O=C(NCCC1=CCCCC1)c1cc2c(s1)CN(C1CCCC1)C2	2.1	?
COCCN(Cc1ccco1)C1CCCC1	/	i
Cn1cnc2cc(-c3ccc(F)cc3)cc(C(=O)NCCc3cnc[nH]3)c21	-30.6*	?	IP6K1 inh cnf=?
Cc1cc(C)c2c(=O)cc(C(=O)Nc3nnc(CC(C)C)s3)oc2c1	/	i
FC(F)(F)c1ccccc1-c1nc(NCc2ccccc2)c2ccccc2n1	/	/	IP6K1 inh cnf=30.6%
Nc1nc2c(s1)C(c1cccc(F)c1)CC(=O)N2 (stereo not drawn)	-31.2*	i	IP6K1 inh cnf=?
CC(=O)Nc1ccccc1OCc1cccc(C)c1	/	i
Cc1ccnc2nc(NC(=O)c3ccccc3Cl)nn12	-25.0*	?	IP6K1 inh cnf=-2.1%
Cc1noc2c(NC3CCN(C)CC3)cc(-c3cccc(C(F)(F)F)c3)nc12	-5.7	i
COc1cc(C2C=C(C(=O)O)Nc3ncnn32)ccc1OCCC(C)C (stereo not drawn)	/	i
O=C1CCN(CC(O)Cc2ccccc2)c2ccc(F)cc2CN1CC1CC1 (stereo not drawn)	3.0	/
COC(=O)c1ccccc1NC(=O)N1CCC[C@@H](O)[C@H](NC(=O)c2ccc(OCc3c(C)noc3C)cc2)C1	11.7	22.4µM*
COc1cc(/C=C(\C#N)C(=O)c2ccc(O)c(O)c2)cc(I)c1O	/	/	IP6K1 inh cnf=2.06µM*
O=S(=O)(NCc1ccccc1)NCc1noc(C2CCCO2)n1 (stereo not drawn)	-2.6	i
SMILES	IP6K1 inh	KDM5B inhibitor	others
O=C1CC(c2ccc(OCc3ccc(F)cc3)cc2)c2cn[nH]c2N1 (stereo not drawn)	/	i
COc1ccc(-c2nnc(SCCS(=O)(=O)c3ccc(Cl)cc3)o2)cc1OC	/	i
O=C1c2cccn2CC(CNS(=O)(=O)c2ccc(F)cc2)N1Cc1ccccc1 (stereo not drawn)	1.5	i
O=S(=O)(c1ccccc1)c1nc(-c2cccs2)oc1N1CCCCC1	-36.5*	?	IP6K1 inh cnf=-15.7%
CN(C)c1nccnc1OC1CCN(S(=O)(=O)Cc2ccccc2)C1 (stereo not drawn)	-1.1	?
O=C(Nc1cc(Cl)ccc1Cl)c1cc(S(=O)(=O)N2CCCc3ccccc32)ccc1F	-30.1*	i	IP6K1 inh cnf=-7.7%
COc1ccc(N2CC3CCC(C2)N3Cc2cccc(-c3cccs3)c2)cc1	-1.6	i
CC(C)C(=O)N1c2ncnn2C2(CCCCC2)[C@@H]2CCCC[C@@H]21	-29.9*	?	IP6K1 inh cnf=-16.9%
NS(=O)(=O)c1ccc(Nc2nc(OCC3CCCCC3)c3[nH]cnc3n2)cc1	-46.7*	/	IP6K1 inh cnf=4.11µM*
CCOC(=O)c1cnc2cc(Cl)c(OC)cc2c1Nc1ccc(Br)cc1C	1.1	?
CC(=O)c1ccc(OCC(O)CN2CCCN(c3ccc(C(F)(F)F)cn3)CC2)cc1 (stereo not drawn)	/	i
CCc1ccc(C(=O)C2CCCCC2)cc1	/	i
CC(C)C(=O)NC(C)c1ccc2c(c1)CCCC2 (stereo not drawn)	/	i
O=C(CCc1ccccc1)N1CCC(Oc2ncccc2C(=O)N2CCCCC2)C1 (stereo not drawn)	4.7	i
